Only a selection was taken, and hits are over-represented in it overall.
LmPK inhibitor – blocks Leishmania mexicana pyruvate kinase activity; purified LmPK, Kinase-Glo ATP luminescence, 1 h; Q27686; actives 0.37% (n = 290,000); Potency, µM (highest dose often 57.5 µM), hits mostly inhibitors
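Screened at intermediate enzyme activity to detect both inhibitors and activators: LmPK at 0.1 nM, with a 0.5 nM enzyme column as activation reference. PEP 0.5 mM, ADP 0.1 mM; ATP detected by luminescence after 1 h.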
CHX counter – counter-screen for Shiga toxin inhibitors: cycloheximide protein synthesis inhibition. cell reporter, cycloheximide protein synthesis inhibition counterscreen. max response, %. actives 12% (n = 300,000). AID 2314; in the data active = max response mostly above about 13%, no sharp cut-off; inactive = mostly below about 14%; also: read at 38.3 µM for the half of the compounds with a filed dose
Tb PYK inh – inhibitors of Trypanosoma brucei pyruvate kinase. Q57TT1. TbPYK enzyme, Kinase-Glo Plus ATP luminescence, 45 min. Potency, µM (titrated, usually from 76.8 µM), hits mostly inhibitors. actives 0.12% (n = 410,000). AID 624173; also: nearly all actives have a fitted effect of over 50% in size
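Luminescence from Kinase-Glo Plus, added after a 45-minute room-temperature reaction, served as the end-point read-out. The enzyme and substrate were preincubated with compound before ADP (130 uM final) initiated turnover. Concentration-effect curves came from normalized qHTS data.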
RE007 growth inh – less growth of the S. pombe RE007 Vpr strain; S. pombe RE007 Vpr strain, BacTiter-Glo ATP luminescence, 24 h; Potency, µM (highest dose often 92.2 µM), hits mostly inhibitors; actives 0.21% (n = 360,000); active = well fitted falling curve with a large enough effect; inconclusive = small, poorly fitted or top-dose-only effect; inactive = no such curve, though single readings can be large or run the other way; also: nearly all actives have a fitted effect of over 50% in size
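Fission yeast RE007 carrying one integrated HIV-1 vpr copy, seeded at OD 0.01 in PMG+AL medium with 23 nL pinned compound. Grown 24 h at 30 degrees; viability read by BacTiter-Glo luminescence after 5 min.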
Shiga toxin inh – Shiga toxin inhibition; inhibition, % at 38.7 µM; actives 9.2% (n = 290,000); Vero cells, Shiga toxin protein synthesis inhibition reporter; in the data active = inhibition mostly above about 28%, no sharp cut-off; inactive = mostly below about 43%
FBPA Giardia inh – inhibitors of Giardia lamblia fructose-1,6-bisphosphate aldolase | purified Giardia FBPA | actives 0.71% (n = 290,000) | Potency, µM (doses to about 59.6 µM), hits mostly inhibitors | A8B2U2 | AID 2451; also: nearly all actives have a fitted effect of over 55% in size
Target sequence (A8B2U2 whole entry, looked up): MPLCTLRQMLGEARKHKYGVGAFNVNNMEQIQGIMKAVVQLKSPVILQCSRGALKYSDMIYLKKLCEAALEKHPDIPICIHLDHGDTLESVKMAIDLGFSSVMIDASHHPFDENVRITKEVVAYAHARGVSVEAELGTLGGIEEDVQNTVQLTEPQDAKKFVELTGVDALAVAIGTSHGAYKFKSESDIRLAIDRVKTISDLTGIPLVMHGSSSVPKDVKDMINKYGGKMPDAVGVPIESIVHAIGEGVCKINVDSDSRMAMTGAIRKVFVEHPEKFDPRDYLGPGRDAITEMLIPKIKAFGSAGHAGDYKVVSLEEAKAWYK
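40 nM FBPA preincubated 10 min at RT with compound (up to 57.5 uM final), then substrate plus GAPDH/TPI/NAD/arsenate coupling and diaphorase/resazurin added. Fluorescence read after 20 min at RT, 525/598 nm.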
Large screens that a line does not name were inactive. Unless noted, calls follow the shape of the dose curve; as a rule, active = well fitted curve in the direction sought with a large enough effect; inconclusive = small, poorly fitted or top-dose-only effect, or another doubt; inactive = no such curve, though single readings can be large; an effect the other way counts as inactive or inconclusive.

COc1ccc(-c2nc3c(n2O)CCC/C3=N\O)cc1	CHX counter 27
N#C/C(=C\c1ccc(Cl)cc1)c1nc(-c2cc3ccccc3oc2=O)cs1	none (no result: LmPK inhibitor, CHX counter, RE007 growth inh, Shiga toxin inh, FBPA Giardia inh)
Oc1ccc(C=Nc2cccc3ccccc23)c(O)c1	CHX counter 14, FBPA Giardia inh inconclusive
NNc1nc2ccc(F)cc2s1	CHX counter 78, Shiga toxin inh 136, FBPA Giardia inh inconclusive
CCOC(=O)c1ccc(CNCc2ccccc2)cc1	CHX counter 29, Shiga toxin inh 50
O=C1CN(S(=O)(=O)c2ccc([N+](=O)[O-])cc2)CC(=O)N1	none
O=C(CC1NCCc2ccccc21)Nc1ccccc1 (configuration not stated)	CHX counter 24, Shiga toxin inh 35
Oc1ccc2cccnc2c1	none
CC(=O)c1cccc(NC(=O)C2Cc3c(-c4ccc5c(c4)OCO5)ccnc3O2)c1 (configuration not stated)	none (no result: LmPK inhibitor, CHX counter, Shiga toxin inh, FBPA Giardia inh)
Cc1cccc(NC(=O)CSc2ccc(-c3sc(-c4ccccc4)nc3C)nn2)c1C	none (no result: LmPK inhibitor, CHX counter, RE007 growth inh, Shiga toxin inh, FBPA Giardia inh)
COc1ccc(OC)c(-c2noc(N3CCN(c4cc(C)ccc4C)CC3)n2)c1	none (no result: LmPK inhibitor, CHX counter, RE007 growth inh, Shiga toxin inh, FBPA Giardia inh)
Cc1[nH]n2c(=O)c3c(nc2c1-c1ccc(F)cc1)CCCC3	none
COc1ccc(OC)c(NC(=O)N2c3ccccc3Sc3ccccc32)c1	none (no result: LmPK inhibitor, CHX counter, RE007 growth inh, Shiga toxin inh, FBPA Giardia inh)
CC(=O)c1ccc(NC(=O)COC(=O)C2CC3C=CC2C3)cc1 (configuration not stated)	none (no result: LmPK inhibitor, CHX counter, Shiga toxin inh, FBPA Giardia inh)
O=C(N/N=C/C(Cl)=C\c1ccccc1)c1cnccn1	CHX counter 53, Shiga toxin inh 132
CCC(=O)c1ccc(OCc2ccccc2)c(OC)c1	CHX counter 43, Shiga toxin inh 88
CCN(CC)CC(O)Cn1c(-c2cccc(Cl)c2)nc2cc(C)c(C)cc21 (configuration not stated)	CHX counter 24, Shiga toxin inh 45
O=C(N/N=C/c1ccccn1)c1c[nH]c2ccccc12	CHX counter 49, Shiga toxin inh 65, FBPA Giardia inh inconclusive
Cc1ccc(CNC(=O)C2CCCN(S(=O)(=O)c3ccc4c(c3)oc(=O)n4C)C2)cc1 (configuration not stated)	none (no result: LmPK inhibitor, CHX counter, RE007 growth inh, Shiga toxin inh, FBPA Giardia inh)
Cc1oc2ccc(O)c(CN3CCCCCC3)c2c1C(=O)Nc1cccc(C(F)(F)F)c1	none (no result: LmPK inhibitor, CHX counter, RE007 growth inh, Shiga toxin inh, FBPA Giardia inh)
Cn1nc(-c2ccccc2)cc1NC(=O)Nc1ccc(C(C)(C)C)cc1	none
O=C1CC(c2nc3ccccc3n2CCCCOc2ccccc2)CN1c1ccccc1Cl (configuration not stated)	none (no result: LmPK inhibitor, CHX counter, RE007 growth inh, Shiga toxin inh, FBPA Giardia inh)
Cc1[nH]n2c(=O)c3c(nc2c1-c1ccccc1)CCCC3	none
COC(=O)c1c(-c2ccc(Cl)cc2)noc1N1CCN(c2cccc(OC)c2)CC1	none (no result: LmPK inhibitor, CHX counter, RE007 growth inh, Shiga toxin inh, FBPA Giardia inh)
CCCC(=O)Nc1ccc(-c2csc(-c3cccnc3)n2)cc1	none
O=C(NCc1ccccn1)c1nn(-c2ccccc2Cl)nc1CO	none (no result: LmPK inhibitor, CHX counter, RE007 growth inh, Shiga toxin inh, FBPA Giardia inh)
COc1ccc(NC(=S)Nc2ccccn2)c(OC)c1	CHX counter 35, Shiga toxin inh 120
CC1(C)Cc2c(sc(NC(=O)Cc3ccccc3)c2C#N)CO1	none
c1ccc2c(c1)[nH]c1c3ccccc3sc21	CHX counter 41, Shiga toxin inh 72 (no result: RE007 growth inh)
Cc1ccn2c(=O)cc(COc3cccc(NC(=O)Nc4cccc(Cl)c4C)c3)nc2c1	none (no result: LmPK inhibitor, CHX counter, RE007 growth inh, Shiga toxin inh, FBPA Giardia inh)
CC(C)c1ccc(NC(=O)c2cc([N+](=O)[O-])ccc2N2CCOCC2)cc1	none (no result: FBPA Giardia inh)
C/C(=N\NC(=O)CC(C)C)c1ccc(N2CCCCC2)cc1	CHX counter 26, Shiga toxin inh 71
CCOC(=O)c1sc(NC(=O)Nc2ccc(Cl)cc2)cc1C	CHX counter 46, Shiga toxin inh 67
CC(C)(C)c1ccc(C(=O)NCCOc2ccccc2)cc1	CHX counter 26
O=C1C(Cl)=C(Nc2cccc(O)c2)C(=O)N1Cc1ccccc1	none
Cc1cc(-c2nnc(CCC(=O)NC(C)c3ccc(F)cc3)o2)no1 (configuration not stated)	none
O=C(CCc1nnc(-c2ccc3c(c2)OCO3)o1)N(Cc1ccncc1)CC1CCCO1 (configuration not stated)	none
COc1ccc(S(=O)(=O)Nc2ccc(OCC(=O)O)cc2)c2ccccc12	none
Nc1nnc(SCCCC(=O)c2ccc(F)cc2)s1	CHX counter 33, Shiga toxin inh active
Oc1[nH]c2ccccc2c1N=NC(=S)NCC1CCCO1 (configuration not stated)	CHX counter 17
